Laboratory results as given in PubChem BioAssay (NCI).
About 83,000 compounds went through this panel and 20% of them were active in at least one assay; those are over-represented in the sample as a whole.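 The endpoint reported here, percent growth, reads 100 for growth as untreated, 0 for no net growth and -100 for all cells dead.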 The source made the active and inactive calls. Rule for the calls: active = growth percent below 10; inactive = the rest.

Experiments:
Test in all cases: NCI-60 one-dose screen, 48 h (100 = growth as untreated, 0 = no growth, -100 = all killed)
Settings in all cases: 10 µM unless noted
SK-MEL-2 melanoma = system: SK-MEL-2 melanoma
EKVX NSCLC = system: EKVX NSCLC
SN12C renal = system: SN12C renal
UO-31 renal = system: UO-31 renal
TK-10 renal = system: TK-10 renal
ACHN renal = system: ACHN renal
A498 renal = system: A498 renal
CCRF-CEM leukemia = system: CCRF-CEM leukemia
MOLT-4 leukemia = system: MOLT-4 leukemia
SR leukemia = system: SR leukemia
RPMI-8226 leukemia = system: RPMI-8226 leukemia
OVCAR-8 ovarian = system: OVCAR-8 ovarian
OVCAR-5 ovarian = system: OVCAR-5 ovarian
OVCAR-4 ovarian = system: OVCAR-4 ovarian
SK-OV-3 ovarian = system: SK-OV-3 ovarian
IGROV1 ovarian = system: IGROV1 ovarian
OVCAR-3 ovarian = system: OVCAR-3 ovarian
HS 578T breast = system: HS 578T breast
NCI/ADR-RES ovarian = system: NCI/ADR-RES ovarian
T-47D breast = system: T-47D breast

Measured: growth

Nc1cccc(C(=O)Nc2ccc3c(O)c(N=Nc4ccc(N=Nc5ccc(S(=O)(=O)O)cc5)cc4)c(S(=O)(=O)O)cc3c2)c1
inactive: SK-MEL-2 melanoma 108% | EKVX NSCLC 103% | SN12C renal 106% | UO-31 renal 90.2% | TK-10 renal 101% | ACHN renal 105% | A498 renal 105% | CCRF-CEM leukemia 96.6% | MOLT-4 leukemia 84.6% | SR leukemia 77.4% | RPMI-8226 leukemia 98.2% | OVCAR-8 ovarian 107% | OVCAR-5 ovarian 109% | OVCAR-4 ovarian 94.3% | SK-OV-3 ovarian 101% | IGROV1 ovarian 97.8% | OVCAR-3 ovarian 102% | HS 578T breast 103%

O=C1C(Cl)=C(NCCCN(CCCNC2=C(Cl)C(=O)c3ccccc3C2=O)C2=C(Cl)C(=O)c3ccccc3C2=O)C(=O)c2ccccc21
inactive: SK-MEL-2 melanoma 79.4% | EKVX NSCLC 80% | UO-31 renal 58.1% | TK-10 renal 146% | ACHN renal 74.6% | A498 renal 100% | CCRF-CEM leukemia 34.6% | MOLT-4 leukemia 31.6% | RPMI-8226 leukemia 45.4% | OVCAR-8 ovarian 39.2% | OVCAR-5 ovarian 121% | OVCAR-4 ovarian 33.9% | SK-OV-3 ovarian 93.8% | IGROV1 ovarian 54.8% | HS 578T breast 67.6% | NCI/ADR-RES ovarian 76.1%
active: SN12C renal 4.16% | SR leukemia 2.55% | OVCAR-3 ovarian -0.584%

O=C1CCC23OC(C(O)c4ccccc4N12)C1C(Br)=NOC13 (configuration not stated)
inactive: SK-MEL-2 melanoma 108% | EKVX NSCLC 99.7% | SN12C renal 90.7% | UO-31 renal 87.2% | TK-10 renal 98.5% | ACHN renal 104% | A498 renal 108% | CCRF-CEM leukemia 103% | MOLT-4 leukemia 103% | SR leukemia 102% | RPMI-8226 leukemia 98.7% | OVCAR-8 ovarian 103% | OVCAR-5 ovarian 97.7% | OVCAR-4 ovarian 95.4% | SK-OV-3 ovarian 99% | IGROV1 ovarian 106% | OVCAR-3 ovarian 105% | HS 578T breast 106% | NCI/ADR-RES ovarian 106% | T-47D breast 102%

CCOC(=O)C1=C(C)n2nc(CC#N)c(C#N)c2NC1c1ccc(CC)cc1 (configuration not stated)
inactive: SK-MEL-2 melanoma 106% | EKVX NSCLC 82.4% | SN12C renal 100% | UO-31 renal 65.4% | TK-10 renal 109% | ACHN renal 98.7% | A498 renal 104% | CCRF-CEM leukemia 101% | MOLT-4 leukemia 104% | SR leukemia 104% | RPMI-8226 leukemia 102% | OVCAR-8 ovarian 104% | OVCAR-5 ovarian 99.8% | OVCAR-4 ovarian 93.2% | SK-OV-3 ovarian 98.2% | IGROV1 ovarian 69.9% | OVCAR-3 ovarian 99.2% | HS 578T breast 115% | NCI/ADR-RES ovarian 96.9% | T-47D breast 94.9%

COc1ccc(/C=C/C(=O)c2ccc(NC(=O)CSc3nnc(-c4ccc(OC)c(OC)c4)n3-c3ccccc3)cc2)cc1
inactive: SK-MEL-2 melanoma 74.7% | EKVX NSCLC 66% | SN12C renal 40.5% | TK-10 renal 101% | ACHN renal 59.9% | A498 renal 93.5% | MOLT-4 leukemia 10.8% | OVCAR-8 ovarian 11.4% | OVCAR-5 ovarian 112% | OVCAR-4 ovarian 91.3% | SK-OV-3 ovarian 85.1% | OVCAR-3 ovarian 59.8% | HS 578T breast 86.6% | NCI/ADR-RES ovarian 57.4%
active: UO-31 renal -81.3% | CCRF-CEM leukemia -20.9% | SR leukemia -38.2% | RPMI-8226 leukemia -25% | IGROV1 ovarian -36.7%

Nn1c(SCC(=O)Nc2ccc(Cl)cc2)nnc1-c1cc(F)c(Cl)cc1Cl
inactive: SK-MEL-2 melanoma 83.4% | EKVX NSCLC 90.9% | SN12C renal 97.8% | UO-31 renal 69.9% | TK-10 renal 97.6% | ACHN renal 87.2% | A498 renal 65.2% | CCRF-CEM leukemia 92.8% | MOLT-4 leukemia 80.4% | SR leukemia 56.5% | RPMI-8226 leukemia 76.8% | OVCAR-8 ovarian 89.9% | OVCAR-5 ovarian 66.5% | OVCAR-4 ovarian 85.9% | SK-OV-3 ovarian 89.9% | IGROV1 ovarian 89.9% | OVCAR-3 ovarian 84.2% | HS 578T breast 99.7% | NCI/ADR-RES ovarian 93.5%

O=C1CCc2ccccc2N1
inactive: SK-MEL-2 melanoma 101% | EKVX NSCLC 75.5% | SN12C renal 99.1% | UO-31 renal 90.3% | TK-10 renal 88.2% | ACHN renal 100% | A498 renal 111% | CCRF-CEM leukemia 107% | MOLT-4 leukemia 110% | SR leukemia 93.5% | RPMI-8226 leukemia 106% | OVCAR-8 ovarian 105% | OVCAR-5 ovarian 103% | OVCAR-4 ovarian 94.7% | SK-OV-3 ovarian 108% | IGROV1 ovarian 98.4% | OVCAR-3 ovarian 102% | HS 578T breast 103% | NCI/ADR-RES ovarian 101%

CCSc1ccc(C2C(Br)C(=O)N2c2cc(OC)c(OC)c(OC)c2)cc1 (configuration not stated)
active: A498 renal -14.3% | RPMI-8226 leukemia 9.73% | OVCAR-3 ovarian 3.63% | HS 578T breast 8.62%
inactive: SK-MEL-2 melanoma 63.7% | EKVX NSCLC 70.2% | SN12C renal 31.6% | UO-31 renal 26.2% | TK-10 renal 76.6% | ACHN renal 32.6% | CCRF-CEM leukemia 12.3% | MOLT-4 leukemia 20% | SR leukemia 16.3% | OVCAR-8 ovarian 17.4% | OVCAR-5 ovarian 31.1% | OVCAR-4 ovarian 38.3% | SK-OV-3 ovarian 21.8% | IGROV1 ovarian 29.1%

COc1cccc(NC(=O)Nc2ccc(Oc3ncnc4[nH]c(C)c(C)c34)cc2)c1
inactive: SK-MEL-2 melanoma 100% | EKVX NSCLC 102% | SN12C renal 74.5% | UO-31 renal 86.1% | TK-10 renal 114% | ACHN renal 73.6% | A498 renal 106% | CCRF-CEM leukemia 76.4% | MOLT-4 leukemia 56.9% | SR leukemia 10.5% | RPMI-8226 leukemia 72.4% | OVCAR-8 ovarian 77% | OVCAR-5 ovarian 129% | OVCAR-4 ovarian 99.2% | SK-OV-3 ovarian 107% | IGROV1 ovarian 52% | OVCAR-3 ovarian 103% | HS 578T breast 84.8% | NCI/ADR-RES ovarian 83.5%

COc1ccccc1Nc1nnc(-c2ccc(Cl)cc2)o1
inactive: SK-MEL-2 melanoma 34.4% | EKVX NSCLC 50.8% | SN12C renal 59.6% | UO-31 renal 69.5% | TK-10 renal 68.9% | ACHN renal 72.2% | A498 renal 45.3% | CCRF-CEM leukemia 38% | MOLT-4 leukemia 19.5% | SR leukemia 19.7% | RPMI-8226 leukemia 29.2% | OVCAR-8 ovarian 60.1% | OVCAR-5 ovarian 86.5% | OVCAR-4 ovarian 68.3% | SK-OV-3 ovarian 47.7% | IGROV1 ovarian 52.8% | HS 578T breast 64.5% | NCI/ADR-RES ovarian 20.8%
active: OVCAR-3 ovarian 8.06%

CCOC(=O)c1sc(/N=C2\NC(=O)/C(=C/c3ccc(N4CCN(C)CC4)cc3)S2)nc1C
inactive: SK-MEL-2 melanoma 98% | EKVX NSCLC 96.7% | SN12C renal 111% | UO-31 renal 84.6% | TK-10 renal 116% | ACHN renal 108% | A498 renal 111% | CCRF-CEM leukemia 91.7% | MOLT-4 leukemia 88.9% | SR leukemia 101% | RPMI-8226 leukemia 87.5% | OVCAR-8 ovarian 110% | OVCAR-5 ovarian 110% | OVCAR-4 ovarian 103% | SK-OV-3 ovarian 102% | IGROV1 ovarian 99.5% | OVCAR-3 ovarian 96.3% | HS 578T breast 107% | NCI/ADR-RES ovarian 98.1%

CN1CCN(/C=C2\CC(C(=O)NCc3ccc(Cl)cc3Cl)NC2=O)CC1 (configuration not stated)
inactive: SK-MEL-2 melanoma 100% | EKVX NSCLC 116% | SN12C renal 106% | UO-31 renal 95% | TK-10 renal 92.7% | ACHN renal 110% | A498 renal 90.8% | CCRF-CEM leukemia 88% | MOLT-4 leukemia 95.2% | SR leukemia 90.3% | RPMI-8226 leukemia 93.9% | OVCAR-8 ovarian 99.1% | OVCAR-5 ovarian 110% | OVCAR-4 ovarian 110% | SK-OV-3 ovarian 107% | IGROV1 ovarian 109% | OVCAR-3 ovarian 108% | HS 578T breast 103% | NCI/ADR-RES ovarian 107%

Cc1ccc(CS/C(=C\c2ccc([N+](=O)[O-])cc2)C(=O)c2ccc(F)cc2)cc1
active: CCRF-CEM leukemia 5.04% | MOLT-4 leukemia 3.17% | SR leukemia 0.11% | RPMI-8226 leukemia -18.3% | HS 578T breast 8.91%
inactive: SK-MEL-2 melanoma 74.5% | EKVX NSCLC 64% | SN12C renal 45.9% | UO-31 renal 46.7% | TK-10 renal 91.7% | ACHN renal 60.1% | A498 renal 89.4% | OVCAR-8 ovarian 57.1% | OVCAR-5 ovarian 97.7% | OVCAR-4 ovarian 60.6% | SK-OV-3 ovarian 79.2% | IGROV1 ovarian 58.5% | OVCAR-3 ovarian 60.1% | NCI/ADR-RES ovarian 49.6% | T-47D breast 49.6%

CCOC(=O)c1c(-c2ccc(O)cc2)c(C#N)c2c(C#N)c(N)nn2c1N
inactive: SK-MEL-2 melanoma 44.9% | EKVX NSCLC 71.6% | SN12C renal 81.7% | UO-31 renal 69.9% | TK-10 renal 82.8% | ACHN renal 88% | A498 renal 34.9% | CCRF-CEM leukemia 35.7% | MOLT-4 leukemia 23.7% | SR leukemia 22.3% | RPMI-8226 leukemia 38.7% | OVCAR-8 ovarian 70.8% | OVCAR-5 ovarian 89.3% | OVCAR-4 ovarian 81% | SK-OV-3 ovarian 75.5% | IGROV1 ovarian 52.3% | OVCAR-3 ovarian 66.3% | HS 578T breast 70.2% | NCI/ADR-RES ovarian 95.9% | T-47D breast 28.2%

COc1ccc(Cl)c([N+](=O)[O-])c1
inactive: SK-MEL-2 melanoma 104% | EKVX NSCLC 103% | SN12C renal 99% | UO-31 renal 90.6% | TK-10 renal 95.8% | ACHN renal 107% | A498 renal 113% | CCRF-CEM leukemia 109% | MOLT-4 leukemia 95.2% | SR leukemia 93.1% | RPMI-8226 leukemia 106% | OVCAR-8 ovarian 106% | OVCAR-5 ovarian 102% | OVCAR-4 ovarian 101% | SK-OV-3 ovarian 98% | IGROV1 ovarian 108% | OVCAR-3 ovarian 112% | HS 578T breast 105% | NCI/ADR-RES ovarian 102% | T-47D breast 84%

CCOC(=O)/C=C1\SC(=Nc2ccc(C#N)cc2)N(CCN2C(=O)/C(=C/C(=O)OCC)SC2=Nc2ccc(C#N)cc2)C1=O
active: CCRF-CEM leukemia 1.57% | MOLT-4 leukemia 9.39% | SR leukemia 1.69% | RPMI-8226 leukemia -26.8% | OVCAR-8 ovarian 5.38% | OVCAR-3 ovarian 7.13%
inactive: SK-MEL-2 melanoma 80.8% | EKVX NSCLC 35.2% | SN12C renal 24.2% | UO-31 renal 56.6% | TK-10 renal 87.4% | ACHN renal 78.6% | A498 renal 63.7% | OVCAR-5 ovarian 84.4% | OVCAR-4 ovarian 50.8% | SK-OV-3 ovarian 85.4% | IGROV1 ovarian 23.7% | HS 578T breast 63.7% | NCI/ADR-RES ovarian 43.7%
